Assay [1] concerns DLD1. Kind of assay: cell viability (CellTiter-Glo) relative to plate median (fraction of plate median); higher = more viable cells. The note with it: 5 µM; treatment time 24 h; reporter: 7TFP. In a few lines:
(§1)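 Colorectal cancer cell lines stably transduced with lentiviral TCF/Wnt firefly luciferase reporters (7TFP or TCF4/Wnt) were seeded in 384-well plates. 24 h later they received library compounds at a final 5 µM for 24 h. Parallel plates were read for firefly luciferase or CellTiterGlo luminescence on a Tecan F500 reader. Each well's signal was normalised to the plate median (webcellHTS2, additive, no log transformation), and the mean of two independent replicates is reported.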

The test system of assay [2] is HCT116. The description is as above. The note with it: 5 µM; treatment time 24 h; reporter: TCF4/Wnt. In a few lines:
as §1

The subject of assay [3] is SW480. Described as above. The note with it: 5 µM; treatment time 24 h; reporter: 7TFP. In outline:
as §1

In assay [4] the test system is DLD1. Kind of assay: TCF/Wnt firefly luciferase reporter signal relative to plate median (fraction of plate median); higher = higher Wnt reporter signal. The note with it: 5 µM; treatment time 24 h; reporter: 7TFP. In a few lines:
as §1

Assay [5] relates to SW480. The assay is described as above. The note with it: 5 µM; treatment time 24 h; reporter: 7TFP. In a few lines:
as §1

± gives the standard deviation of the averaged measurements.

The record followed here is the supplement of paper PMC6522484.

Turning to `CC(C)CCCC(C)C1CCC2C3=CCC4CC(O)CCC4(C)C3CCC21C` (stereo not given), the cell viability in assay [1] was determined as 1.05 ± 0.064; in assay [2] it was 1.07 ± 0.11; in assay [3], 1.02 ± 0.043. The “TCF/Wnt firefly luciferase reporter signal” value in assay [4] was 0.891 ± 0.083; in assay [5], 0.897 ± 0.12.

For the compound `Cc1onc(-c2ccccc2Cl)c1C(=O)N[C@@H]1C(=O)N2[C@@H]1SC(C)(C)[C@@H]2C(=O)O`, the values for the cell viability in assay [1], in assay [2] and in assay [3] were 1.02 ± 0.17, 1.02 ± 0.06 and 0.994 ± 0.037, respectively. Also, the “TCF/Wnt firefly luciferase reporter signal” value turned out to be 1.02 ± 0.035 in assay [4] and 0.952 ± 0.058 in assay [5].

With `Clc1ccc2c(c1)CCc1cccnc1C2=C1CCNCC1`, the results for the cell viability in assay [1], in assay [2] and in assay [3] were 0.992 ± 0.011, 1.07 ± 0.021 and 0.97 ± 0.021, respectively. Further, the “TCF/Wnt firefly luciferase reporter signal” value in assay [4] was 1 ± 0.015; in assay [5], 1.12 ± 0.014.

Consider `C=CC1=C(C)/C(=C/c2[nH]c(Cc3[nH]c(/C=C4\NC(=O)C(C)=C4C=C)c(C)c3CCC(=O)O)c(CCC(=O)O)c2C)NC1=O`, for which the values for the cell viability in assay [1], in assay [2] and in assay [3] were 1.04 ± 0.087, 1.03 and 0.98 ± 0.018, respectively. Moreover, the “TCF/Wnt firefly luciferase reporter signal” value came out at 0.964 ± 0.15 in assay [4] and 0.936 ± 0.018 in assay [5].

For the compound `N=C(N)NCCCCNC(=N)N`, the cell viability is 0.922 ± 0.0085 in assay [1], 0.978 ± 0.1 in assay [2] and 0.965 ± 0.017 in assay [3]. Further, the “TCF/Wnt firefly luciferase reporter signal” value in assay [4] was 0.994 ± 0.14; in assay [5], 1.04 ± 0.067.

Regarding `COc1ccc2c(=O)c(-c3cc4c(cc3OC)OCO4)coc2c1`, the cell viability in assay [1] is 0.995 ± 0.093; in assay [2] it was 1.01 ± 0.053; in assay [3], 1.04 ± 0.035. Also, the “TCF/Wnt firefly luciferase reporter signal” value in assay [4] was 1.03 ± 0.042; in assay [5], 1.14 ± 0.014.

As to `CN(C)c1ccc(O)c2c1C[C@H]1C[C@H]3[C@H](N(C)C)C(O)=C(C(N)=O)C(=O)[C@@]3(O)C(O)=C1C2=O`, the cell viability in assay [1] is 0.991 ± 0.0099; in assay [2], 1.03 ± 0.09; in assay [3], 0.943 ± 0.048. In addition, the results for the “TCF/Wnt firefly luciferase reporter signal” value in assay [4] and in assay [5] were 1.05 ± 0.042 and 1.08 ± 0.085, respectively.

For the compound `COC(=O)[C@@H]1[C@H]2C[C@H]3c4[nH]c5ccccc5c4CCN3C[C@@H]2CC[C@@H]1O`, the cell viability in assay [1] was determined as 0.964 ± 0.033; in assay [2] it was 1.08 ± 0.13; in assay [3], 1.005 ± 0.0071. For the same compound, the “TCF/Wnt firefly luciferase reporter signal” value in assay [4] was 0.919 ± 0.16; in assay [5], 0.9165 ± 0.0021.

On to `CCCN(CCC)CCc1cccc2c1CC(=O)N2`, for which the cell viability was 1.02 ± 0.059 in assay [1], 1.08 ± 0.014 in assay [2] and 1.01 ± 0.044 in assay [3]. For the same compound, the “TCF/Wnt firefly luciferase reporter signal” value is 1.18 ± 0.092 in assay [4] and 1.07 ± 0.028 in assay [5].

On to `O=c1c(O)c(-c2ccccc2)oc2cccc(O)c12`, for which the cell viability is 1.03 ± 0.014 in assay [1], 1.02 ± 0.044 in assay [2] and 1.01 ± 0.045 in assay [3]. The “TCF/Wnt firefly luciferase reporter signal” value in assay [4] is 1.07; in assay [5] it was 0.969 ± 0.021.

For `CN(C)[C@@H]1C(O)=C(C(=O)NCN2CCCC2)C(=O)[C@@]2(O)C(O)=C3C(=O)c4c(O)cccc4[C@@](C)(O)[C@H]3C[C@@H]12`, the cell viability is 1.08 ± 0.13 in assay [1], 1.06 in assay [2] and 1.02 ± 0.014 in assay [3]. The “TCF/Wnt firefly luciferase reporter signal” value in assay [4] worked out at 0.858 ± 0.067; in assay [5] it was 1.04.

As to `Cc1cc(O)c(C=O)c2c1C(=O)Oc1c(COC(=O)/C=C/C(=O)O)c(O)c(C(=O)O)c(C)c1O2`, the cell viability in assay [1] was 0.992 ± 0.026; in assay [2], 1.05 ± 0.021; in assay [3], 0.966 ± 0.011. Also, the “TCF/Wnt firefly luciferase reporter signal” value in assay [4] was 0.933 ± 0.12; in assay [5] it was 0.939 ± 0.12.

For the compound `CN(N=O)C(=O)N[C@H]1C(O)O[C@H](CO)[C@@H](O)[C@@H]1O` (mixture of isomers), the cell viability in assay [1] worked out at 0.999 ± 0.03; in assay [2], 1.03 ± 0.064; in assay [3] it was 1.08 ± 0.021. In addition, the figures for the “TCF/Wnt firefly luciferase reporter signal” value in assay [4] and in assay [5] were 0.962 ± 0.15 and 1.005 ± 0.0071, respectively.
